The values that follow come from PMC13494018.

Values without a mark were called inactive. The rule behind the calls is not given here.

The assay has as its target CD276, Q5ZPR3.

Chain of CD276, Q5ZPR3 (Q5ZPR3 whole entry): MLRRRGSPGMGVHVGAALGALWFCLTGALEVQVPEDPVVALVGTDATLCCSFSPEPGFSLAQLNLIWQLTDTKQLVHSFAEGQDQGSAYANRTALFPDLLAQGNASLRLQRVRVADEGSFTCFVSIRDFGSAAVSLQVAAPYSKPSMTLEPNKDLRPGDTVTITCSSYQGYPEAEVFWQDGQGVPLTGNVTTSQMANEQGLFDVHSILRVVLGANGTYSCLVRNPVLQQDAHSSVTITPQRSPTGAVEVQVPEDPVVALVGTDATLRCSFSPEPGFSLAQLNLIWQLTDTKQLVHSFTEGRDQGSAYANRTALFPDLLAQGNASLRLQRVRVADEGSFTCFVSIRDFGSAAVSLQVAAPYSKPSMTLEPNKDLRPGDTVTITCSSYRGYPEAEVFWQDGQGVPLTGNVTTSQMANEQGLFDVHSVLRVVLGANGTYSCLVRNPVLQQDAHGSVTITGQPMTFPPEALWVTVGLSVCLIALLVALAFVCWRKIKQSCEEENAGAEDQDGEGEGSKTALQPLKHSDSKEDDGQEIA

B1: d1r8_design_ppi_23_dldesign_0_cycle0_af2pred (protein)
chain: MEELAEEYIEEARRYAEEAERLAEQAGEAARPLARAARRALELAEENREDLELVKGQAEAARVFLEAARSRLEQLA
In the case of B1, the “binding in a display sort” value was “not found”.

B2: d1r7_design_ppi_682_dldesign_0_cycle1_af2pred (protein)
chain: ATAEQIQQVKNYAKAAIQAVKNAAASDKAEALAVAKIFADALLKQGKLTTPEAAKEAEKAAKEILATAKALAA
Take B2: the “binding in a display sort” value was “not found”.

B3: d1r8_design_ppi_233_dldesign_0_cycle1_af2pred (protein)
chain: GALEEAKEKKKEAEEIGKQALALAAQNPASRAQAGALQVELLKLSAEARRKAEEYKADPETREAAKAYEEAAKLASQKIVEVSQALV
For the molecule B3, the “binding in a display sort” value was “not found”.

B4: d1r8_design_ppi_150_dldesign_0_cycle1_af2pred (protein)
chain: SQAALVAAKGALALAKGIKAHVESNPNLPLEELEKLKEQLKTAEEMAKAAEKEAKKAGDKEVLEAAKKALEAIKEAKKALEEAIKKAK
Consider B4, for which the “binding in a display sort” value is “not found”.

B5: d1r7_design_ppi_733_dldesign_0_cycle1_af2pred (protein)
chain: VEEALKALEEAAKAAKEAGDEESAKILKEALEKVKAGTPAEGALTIAEKSAEAVKRALEKGNEELAEKILKLGQKAIAALSKAAIA
Consider B5, for which the “binding in a display sort” value is “not found”.

B6: d1r7_design_ppi_640_dldesign_0_cycle1_af2pred (protein)
chain: AQQAVQQTQKVVDETKEVYERAKKEGSPEVAEKLKELLAQAQNNLQMAQAGGAEAAQLMYQNAKKIYEEAKKYAEEEIKKEKE
For the molecule B6, the “binding in a display sort” value is “not found”.

B7: d1r7_design_ppi_609_dldesign_0_cycle0_af2pred (protein)
chain: SELAEQALAAAESLIAEALRAAAEDPARAARLFASAKAVAEALKKIDPKLGEELLKKVEAAEAEAKAAIA
Turning to B7, the “binding in a display sort” value was “not found”.

B8: d1r8_design_ppi_140_dldesign_0_cycle0_af2pred (protein)
chain: DVAAMKKEVEELKKKVEEVAKKAAESPEAQPYVNQAKGNAKSAELAAEGGDVALAKRFLKLAEEAMKKAEALI
In the case of B8, the “binding in a display sort” value was “not found”.

B9: d1r7_design_ppi_538_dldesign_0_cycle0_af2pred (protein)
chain: MEEVKKKAEEAKKEIEKLYEEALKYAKEGDIEKAAEYISKMREKGLEAAEEVPELAEEILAYTGRKALEALLELGKASL
As for B9, the “binding in a display sort” value was “not found”.

B10: d1r7_design_ppi_733_dldesign_0_cycle0_af2pred (protein)
chain: MEEALKALEEAEEAAREAGDEESAEILEKAREEVKAGTPSEGALTVARAAAEAVARARAAGNEDLADRVRALANRAIAALSRAAIA
With B10, the “binding in a display sort” value is “not found”.

B11: d1r7_design_ppi_529_dldesign_0_cycle1_af2pred (protein)
chain: DELEKAIKEAEKYIEELKKTIKEGVKNPEEALKLAEEAEKEGEKAAALGIVGAGVGQLAKAAAQALRNKIAA
As to B11, the “binding in a display sort” value was “not found”.

B12: d1r7_design_ppi_873_dldesign_0_cycle1_af2pred (protein)
chain: SESIENQKKASEAMSEAIEAMAKAGFPISERNEVGKLGIEAMRLFQKSPEDPAALEEGKKKLAEVEKRLKEAKAA
For B12, the “binding in a display sort” value is “not found”.

B13: d1r7_design_ppi_869_dldesign_0_cycle0_af2pred (protein)
chain: GIGDELAKGEEYYRKSIELAKEGNKEEAKKYLEEAEAHYAAAAAAAEAQGNTALAAALRARAKARKEEAEKLIK
On to B13, for which the “binding in a display sort” value is “not found”.

B14: d1r7_design_ppi_815_dldesign_0_cycle0_af2pred (protein)
chain: MEDLEELLRLIAEAQRALKTDAEEGIKLAEEAAKKAEELGLEKAAKLLKEAAKAAKTDAEEGIRLLNQAATQAAREYSEK
Regarding B14, the “binding in a display sort” value is “not found”.

B15: d1r8_design_ppi_218_dldesign_0_cycle1_af2pred (protein)
chain: PTPEELAAAYREVRELAERAVAGTPEEAKRYAERIAELVARAEERFGPGAGVLLRNVALAVARANPVAYEYVRAAL
Consider B15, for which the “binding in a display sort” value was “not found”.

B16: d1r7_design_ppi_562_dldesign_0_cycle1_af2pred (protein)
chain: SEKAEKLKKETLEKAEKAVKEAEASPDPKEGIKILSEAAREAARAAAESPEAGSAALALTVSAMEEFAAKARA
For B16, the “binding in a display sort” value is “not found”.

B17: d1r7_design_ppi_806_dldesign_0_cycle1_af2pred (protein)
chain: AKEEALRTLKSAAELAKVAADIAANVDPELAKKAKELAEKAKKLAEEAKKASEEEAKKLLEEGKKLLEEVRALTAEVARLAVAA
On to B17, for which the “binding in a display sort” value is “not found”.

B18: d1r7_design_ppi_889_dldesign_0_cycle1_af2pred (protein)
chain: SEELDRAGAQTLAEIVGKQAKKVAKAAKELSKEKGGELTPLAEKAEEAAKKAIKLAEEGASAEEIYKAAQEAQDLRLKAKAALKAAKA
B18: the “binding in a display sort” value was “not found”.

B19: d1r7_design_ppi_628_dldesign_0_cycle1_af2pred (protein)
chain: AEALLKEAEEVKARAAELAATGPEGIVEAAKLVAEMRRKGVENPEVRERVDALYREASAEIARQQRAWIAQQAAAR
As to B19, the “binding in a display sort” value is “not found”.

B20: d1r7_design_ppi_677_dldesign_0_cycle0_af2pred (protein)
chain: VEEKIRGIEEAGRLGAEASPELAAEIEAFTKRAVEAARASGDEAVAGAALQAASLALIGAAWYAVDPEKGAAVLARARARLEALIA
For B20, the “binding in a display sort” value is “not found”.

B21: d1r8_design_ppi_80_dldesign_0_cycle0_af2pred (protein)
chain: AAAEAAAALAAARAALAAVRETLARAERGEATREEAGAAINAGMRTIAALNAVAARIPAAKAEFDALAGEILDAIRALAAAVR
On to B21, for which the “binding in a display sort” value was “not found”.

B22: d1r7_design_ppi_941_dldesign_0_cycle1_af2pred (protein)
chain: AADRAAAAAALGAAVEAYSELVKLAKEAIEKHGPKVAPEMEKLIAEAQKALAAAAKAAIAGDAKAAKAAAEKIKKLKEEAKKLLEE
Consider B22, for which the “binding in a display sort” value was “not found”.

B23: d1r7_design_ppi_941_dldesign_0_cycle0_af2pred (protein)
chain: AAAAAEAAEYLGKAVEYHKELEEAARRAIEKFGPEVEEEMEELLREAREALAKASQAAIAGDAEKTKEEMEKIKKIRERAKELLEK
In the case of B23, the “binding in a display sort” value was “not found”.

B24: d1r8_design_ppi_128_dldesign_0_cycle0_af2pred (protein)
chain: EEEVKKAKEEAEKAIEEARETERRYFAEAGRNPANALAYLQAGLEELEKIAKELERKGEEEGGEAGKVYKEAAREIKERRERIAAALS
For B24, the “binding in a display sort” value was “not found”.

B25: d1r7_design_ppi_855_dldesign_0_cycle1_af2pred (protein)
chain: SAAAAQARAVANTAAAAAKQGVPAEEVVALVEGAAKTLAGDPAALQAMIDTLAELAKASTPEAAATLNKAAEAVKKVLA
For B25, the “binding in a display sort” value was “not found”.

B26: d1r7_design_ppi_855_dldesign_0_cycle0_af2pred (protein)
chain: SAAAAQARAVARMAAAAAESGVDAAEVLAVVTGAAQQLAADPAALQAMLDTLTALAAASTPEAAAVLAAAAAAVAAVLA
Take B26: the “binding in a display sort” value was “not found”.

B27: d1r8_design_ppi_87_dldesign_0_cycle1_af2pred (protein)
chain: NPLLEEARRAIEEAAKLVKTGTPEEAREALKRAAHELLRLAARSTDQAVAQKLITAAELVAKAAELVLTNPEEALKLVEEAL
For the molecule B27, the “binding in a display sort” value was “not found”.

B28: d1r7_design_ppi_719_dldesign_0_cycle0_af2pred (protein)
chain: SGAKAAIAAAKHNIKQAKKLLEEGDVEGALGHIKLAELATKAAEAEAKAAGDKEALKKAEELKKEVEELKKEAEKKKK
Take B28: the “binding in a display sort” value is “not found”.

B29: d1r7_design_ppi_522_dldesign_0_cycle1_af2pred (protein)
chain: DPNEKARQLMNDAFQQATKLRAAGAANPATAAQDTAQGVQAVNEAKKKAAELASPEYAGKIEEMAKQLTSIISV
With B29, the “binding in a display sort” value is “not found”.

B30: d1r7_design_ppi_493_dldesign_0_cycle0_af2pred (protein)
chain: SMLKEKEEAEKKRERVEKLIKEAEEAAKEAEKIDPVSGRGLRGMVEAARRLMEEGNLEAAEKLAQVALDAAAGLAAAA
As to B30, the “binding in a display sort” value is “not found”.

B31: d1r8_design_ppi_139_dldesign_0_cycle1_af2pred (protein)
chain: AMSVGELMEVAKAEGAAVNAAAAALAAKDPAKAAALLDAYRAKVNAIIAEMSRTAIASGDFEAAAAAAAAKIKAAAKETLAALKAIA
On to B31, for which the “binding in a display sort” value was “not found”.

B32: d1r7_design_ppi_871_dldesign_0_cycle1_af2pred (protein)
chain: AAAAQTALRTAAAMYRSAAEMFEAGKTEDGLAAAKVAADVAANVPANKEFAAKTLKEITEAAKKDPAEAAKIAREAADYLDAQAAA
For B32, the “binding in a display sort” value is “not found”.

B33: d1r7_design_ppi_702_dldesign_0_cycle0_af2pred (protein)
chain: SAEKETNLANAKGYLALAKAYTKGATYYATKEGDLEKAKELYEKAKEASKLAIEAAAKAGPEAAAKAKAEADEIDKENEKALKEAE
As for B33, the “binding in a display sort” value was “not found”.

B34: d1r8_design_ppi_82_dldesign_0_cycle1_af2pred (protein)
chain: AAAAAKTAAKNVLKAVENFSKNAAAAGKASTPEEAARKLAEIEKFGEAGIAVAAADPEIAKKVKEVVDKAIAELKKAAA
As for B34, the “binding in a display sort” value was “not found”.

B35: d1r8_design_ppi_233_dldesign_0_cycle0_af2pred (protein)
chain: DDLEEARELLEEARRLGEQALALVAQNPAARAEGGALMLELLKLQAEARRRAAEYEADPEKAEAAEAYREAAELASQLVRQISQAAV
Turning to B35, the “binding in a display sort” value was “not found”.

B36: d1r7_design_ppi_719_dldesign_0_cycle1_af2pred (protein)
chain: SGAQAAVAAAQANLRQAKQLLEEGDYEGALGHIKLAKLAADAAKKQATAAGDQAAIDQATALQKEAEELEKEAKKALE
Turning to B36, the “binding in a display sort” value was “not found”.

B37: d1r8_design_ppi_185_dldesign_0_cycle1_af2pred (protein)
chain: AAQAKALAAEADKLTEKARKLAKEGGDKEEVSKLLAEAAEKYAAAAEADPSTAFEYNARANLARFASQQNLEQAAKVAEAI
With B37, the “binding in a display sort” value is “not found”.

B38: d1r7_design_ppi_937_dldesign_0_cycle1_af2pred (protein)
chain: GAAAEAAEREAKAALLKEVGAAAARMAPENPRLAAAGALGAARGLAALGYAEEGKAVLEETAAALPDPEEAARLRAAAAAL
On to B38, for which the “binding in a display sort” value was “binds (active)”.
